# A number with no mark means an inactive call. Results filed as inconclusive are left out. Calls of active or inactive are those of the source. Unless noted, the call rests on the fitted dose curve; in most records, active means well fitted curve in either direction with a large enough effect (not every such curve was filed as active); inconclusive means small, poorly fitted or top-dose-only effect, or another doubt; inactive means flat fitted curve, though single readings scatter.
# How the values were obtained:
# [1] = molecular target: Lysosomal acid glucosylceramidase (Homo sapiens) (UniProt P04062); test: Glucocerebrosidase-p2 (AID 348; in the data active means potency below about 10 µM; further: potency means the concentration at half of the fitted maximal effect); conditions: purified GBA, blue fluorogenic substrate, 40 min
# Summary of the method: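 Compounds titrated from 0.6 nM upwards against 0.2 nM enzyme in pH 5.9 citric acid/KH2PO4, taurocholate, tween-20; blue fluorogenic substrate 80 uM, 40 min room temperature, stopped and read Ex 365/Em 440 for AC50.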
# [2] = AP1 Signaling Pathway (AID 357); conditions: ME-180 AP-1-bla reporter, EGF-induced, beta-lactamase ratio, 5 h; at 7.69 µM (top of the series) unless noted;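 further: ME-180 reporter cells stimulated with EGF at its EC50 level; on the % scale 0 is the no-effect control and ±100 the full control effect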
# Summary of the method: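 Titration-series screen for positive or negative modulators of EC50 EGF-induced signaling in ME-180 cells carrying an AP-1-driven beta-lactamase reporter. After 5 hours at 37 degrees Celsius, CCF4 460nm/530nm emission ratio gave %Activity; AC50 values derived.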
# [3] = molecular target: Cytochrome P450 1A2 (Homo sapiens) (UniProt P05177); test: p450-cyp1a2 (AID 410; calls by dose curve; further: potency means the concentration at half of the fitted maximal effect;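 on activity change, negative = inhibition: -100% = full effect of reference inhibitor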); conditions: recombinant CYP1A2, luciferin-ME demethylation, luminescence; series mostly up to 11.4 µM
# Summary of the method: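 Luminescent readout of luciferin formed from Luciferin-ME by human CYP1A2; data normalized against complete inhibition by 57 uM furafylline. Enzyme 20nM, substrate 100uM at Km, 100mM KPO4 buffer, 60 min reaction at room temperature.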
# [4] = Stat Signaling Pathway (AID 446); conditions: ME-180 SIE beta-lactamase reporter, IL-6 stimulated, 5 h; at 7.69 µM (top of the series) unless noted;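 further: ME-180 cervical cancer cells given 40 pM IL-6 alongside compound; SIE-controlled beta-lactamase reporter measured as 460/530 nm FRET emission ratio; on the % scale 0 is the no-effect control and ±100 the full control effect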
# Summary of the method: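 ME-180 cells carrying a SIE-driven beta-lactamase reporter are stimulated with 40 pM IL-6 for 5 h at 37C in the presence of compound. The 460/530 nm FRET substrate ratio is read after 2.5 h at RT. Data are normalised to 300 pM IL-6 and to 125 nM JAK inhibitor controls.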
# [5] = molecular target: Glucocorticoid receptor (Homo sapiens) (UniProt P04150); test: GR-GFP Redistribution (AID 450;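 active means compounds whose dose series gives a full or clear partial fitted curve of increased nuclear translocation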; further: potency means the concentration at half of the fitted maximal effect); conditions: U2OS GR-GFP nuclear translocation, laser cytometry, 2 h
# [6] = molecular target: Glucocorticoid receptor (Homo sapiens) (UniProt P04150); test: GR-EFC Redistribution (AID 451; calls by dose curve; further: potency means the concentration at half of the fitted maximal effect); conditions: CHO-K1 GR-EFC translocation, beta-gal luminescence, 2 h
# Summary of the method: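 Translocation of GR-ED fusion to nuclear EA restores b-gal, read by luminescence after 1 h room-temperature detection. Engineered CHO-K1 biosensor cells, 1,000/well, exposed 2 h at 37 C to titrations up to 46 uM final.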
# [7] = molecular target: Mitogen-activated protein kinase 10 (Mus musculus) (UniProt Q61831); test: JNK3 AlphaScreen Assay (AID 530); conditions: JNK3 lysate, c-Jun phosphorylation; series mostly up to 11.4 µM;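 further: kinase came from lysate of stimulated human HepG2 cells; signal reports phosphorylation of biotinylated GST-cJun 1-79 at Ser73 with 10 µM ATP; on the % scale 0 is the no-effect control and ±100 the full control effect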
# Summary of the method: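 Compound titrations were preincubated 15 minutes at room temperature with substrate, antibody and pre-activated JNK3-containing HepG2 lysate. Reactions were started with 10 uM ATP and stopped with EDTA-containing bead buffer for AlphaScreen detection.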
# [8] = molecular target: 3',5'-cyclic-AMP phosphodiesterase 4B (Homo sapiens) (UniProt Q07343); test: qHTS Assay for Inhibitors of PDE-IV (AID 607; active means well fitted activation curve with a large enough effect in the main read-out, with a control signal flat, not every such curve was filed as active; further: % of control where 0% means no effect); conditions: HEK293 ACTOne CNG channel cells, membrane potential fluorescence; series mostly up to 22.9 µM
# Summary of the method: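 HEK293 ACTOne cells with CNG channel (1000/well), endogenous PDE4; membrane potential dye, compounds up to 22.9 uM final. Fluorescence Ex 535/Em 590; RO 20-1724 (100 uM final) as reference.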
# [9] = NFAT Signaling Pathway (AID 444); conditions: Jurkat NFAT-bla M1, carbachol, beta-lactamase ratio, 5 h; at 7.69 µM (top of the series) unless noted;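 further: carbachol stimulus at about its EC50 of 1 µM final; on the % scale 0 is the no-effect control and ±100 the full control effect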
# Summary of the method: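 Read-out: CCF4 FRET ratio (460 nm/530 nm) after 1 h RT dye loading, used for %activity and AC50 from titration series. Cells: Jurkat NFAT-β-lactamase/M1 line, treated with compound plus 1 uM carbachol for 5 h, 37 °C.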
# [10] = molecular target: Cytochrome P450 2C9 (Homo sapiens) (UniProt P11712); test: qHTS Assay for Inhibitors and Substrates of Cytochrome P450 2C9 (AID 883; active means well fitted curve in the direction sought with a large enough effect; an effect the other way counts as inactive or inconclusive; further: potency means the concentration at half of the fitted maximal effect; nearly all actives have a fitted effect of over 60% in size); conditions: recombinant CYP2C9, luciferin-H luminescence, 60 min; series mostly up to 11.4 µM
# Summary of the method: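 Luminescent read-out of deoxyluciferin hydroxylation, normalized to 57uM sulphaphenazole (AC100). Reaction: 10nM enzyme, 100uM Luciferin-H (equal to KM), 25mM KPO4, 10 min compound preincubation, then 60 min with NADPH regeneration, both at 37C.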
# [11] = molecular target: Cytochrome P450 2C19 (Homo sapiens) (UniProt P33261); test: qHTS Assay for Inhibitors and Substrates of Cytochrome P450 2C19 (AID 899; active means well fitted curve in the direction sought with a large enough effect; an effect the other way counts as inactive or inconclusive; further: potency means the concentration at half of the fitted maximal effect; nearly all actives have a fitted effect of over 60% in size); conditions: recombinant CYP2C19, luciferin-H EGE luminescence; series mostly up to 11.4 µM
# Summary of the method: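 Luminescence readout of luciferin formed from 10uM Luciferin-H EGE (KM level) by 5 nM CYP2C19 in 50mM KPO4. 60 min NADPH-driven reaction at 37C after 10 min compound preincubation; data scaled to 57uM ketoconazole inhibition.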
# [12] = molecular target: Cytochrome P450 3A4 (Homo sapiens) (UniProt P08684); test: qHTS Assay for Activators of Cytochrome P450 3A4 (AID 885; active means well fitted curve in the direction sought with a large enough effect; an effect the other way counts as inactive or inconclusive; further: nearly all actives have a fitted effect of over 65% in size); conditions: recombinant CYP3A4, Luciferin-PPXE luminescence, 60 min; series mostly up to 11.4 µM
# Summary of the method: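 Human CYP3A4 (20 nM) with Luciferin-PPXE at 25 uM (its KM) in 200 mM KPO4; 10 min compound preincubation, then NADPH regeneration and 60 min reaction at RT. Luciferin read by luminescence; normalized to 57 uM ketoconazole full inhibition.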
# Chain of 3',5'-cyclic-AMP phosphodiesterase 4B (Homo sapiens) (Q07343 whole entry, looked up): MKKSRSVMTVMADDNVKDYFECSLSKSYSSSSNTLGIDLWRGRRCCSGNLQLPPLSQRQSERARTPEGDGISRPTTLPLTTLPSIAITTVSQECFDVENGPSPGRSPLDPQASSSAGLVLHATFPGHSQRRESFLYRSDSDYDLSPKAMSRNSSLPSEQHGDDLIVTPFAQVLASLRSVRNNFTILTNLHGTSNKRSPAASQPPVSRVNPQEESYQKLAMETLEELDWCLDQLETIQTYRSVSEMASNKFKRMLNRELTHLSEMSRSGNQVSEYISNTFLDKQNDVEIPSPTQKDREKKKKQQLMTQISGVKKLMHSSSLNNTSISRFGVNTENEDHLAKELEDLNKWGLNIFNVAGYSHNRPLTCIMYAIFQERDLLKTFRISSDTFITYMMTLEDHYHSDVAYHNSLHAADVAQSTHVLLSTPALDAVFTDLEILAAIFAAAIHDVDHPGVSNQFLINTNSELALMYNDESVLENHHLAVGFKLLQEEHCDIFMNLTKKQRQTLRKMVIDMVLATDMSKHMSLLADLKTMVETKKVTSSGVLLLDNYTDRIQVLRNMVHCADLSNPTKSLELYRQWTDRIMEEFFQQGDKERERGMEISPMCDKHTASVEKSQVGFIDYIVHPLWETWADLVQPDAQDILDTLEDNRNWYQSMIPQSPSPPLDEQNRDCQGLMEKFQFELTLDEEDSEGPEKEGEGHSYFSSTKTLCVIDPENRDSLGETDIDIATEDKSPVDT
# Chain of Cytochrome P450 1A2 (Homo sapiens) (P05177 whole entry, looked up): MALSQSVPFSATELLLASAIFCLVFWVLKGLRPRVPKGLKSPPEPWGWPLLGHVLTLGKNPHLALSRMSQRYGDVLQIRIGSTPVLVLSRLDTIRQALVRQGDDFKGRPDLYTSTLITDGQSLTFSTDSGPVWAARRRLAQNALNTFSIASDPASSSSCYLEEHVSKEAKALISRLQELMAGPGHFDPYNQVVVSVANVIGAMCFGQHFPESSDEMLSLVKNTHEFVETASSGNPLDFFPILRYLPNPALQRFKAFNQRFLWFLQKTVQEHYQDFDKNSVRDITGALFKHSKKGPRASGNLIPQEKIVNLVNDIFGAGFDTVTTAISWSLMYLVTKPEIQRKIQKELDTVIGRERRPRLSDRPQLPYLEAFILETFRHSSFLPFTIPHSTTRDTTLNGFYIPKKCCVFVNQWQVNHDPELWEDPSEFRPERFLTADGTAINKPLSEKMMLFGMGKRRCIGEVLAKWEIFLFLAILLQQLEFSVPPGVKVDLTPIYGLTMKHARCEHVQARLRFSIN
# Chain of Cytochrome P450 2C9 (Homo sapiens) (P11712 whole entry, looked up): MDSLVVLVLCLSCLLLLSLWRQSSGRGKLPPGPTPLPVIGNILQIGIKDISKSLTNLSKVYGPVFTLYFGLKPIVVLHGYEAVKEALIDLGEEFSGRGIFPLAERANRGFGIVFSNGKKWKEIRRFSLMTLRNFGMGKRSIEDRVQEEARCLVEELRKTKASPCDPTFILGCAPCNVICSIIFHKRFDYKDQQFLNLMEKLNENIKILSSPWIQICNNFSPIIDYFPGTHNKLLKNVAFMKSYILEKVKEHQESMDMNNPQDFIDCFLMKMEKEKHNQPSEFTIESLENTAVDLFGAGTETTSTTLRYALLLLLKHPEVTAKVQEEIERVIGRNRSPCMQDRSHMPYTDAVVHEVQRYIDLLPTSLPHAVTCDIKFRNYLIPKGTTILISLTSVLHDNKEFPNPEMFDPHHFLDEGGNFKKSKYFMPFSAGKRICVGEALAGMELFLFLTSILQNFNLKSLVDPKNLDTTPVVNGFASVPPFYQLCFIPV
# Chain of Lysosomal acid glucosylceramidase (Homo sapiens) (P04062 whole entry, looked up): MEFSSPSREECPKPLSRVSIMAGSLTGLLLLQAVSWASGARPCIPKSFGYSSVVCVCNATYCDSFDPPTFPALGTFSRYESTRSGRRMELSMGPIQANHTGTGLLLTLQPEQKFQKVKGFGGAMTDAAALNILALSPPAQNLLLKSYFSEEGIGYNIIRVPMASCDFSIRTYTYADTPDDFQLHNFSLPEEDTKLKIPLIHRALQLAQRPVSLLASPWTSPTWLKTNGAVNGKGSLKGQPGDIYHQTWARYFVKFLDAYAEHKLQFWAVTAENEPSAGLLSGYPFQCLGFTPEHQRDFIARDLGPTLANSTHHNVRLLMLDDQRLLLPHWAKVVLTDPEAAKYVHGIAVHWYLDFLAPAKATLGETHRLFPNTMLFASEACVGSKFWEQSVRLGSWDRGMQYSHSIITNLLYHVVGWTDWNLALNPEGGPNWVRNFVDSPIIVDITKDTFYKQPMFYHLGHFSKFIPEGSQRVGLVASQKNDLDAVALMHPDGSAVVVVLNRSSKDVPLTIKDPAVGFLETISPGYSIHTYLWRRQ
# Chain of Glucocorticoid receptor (Homo sapiens) (P04150 whole entry, looked up, the tested form may be a part): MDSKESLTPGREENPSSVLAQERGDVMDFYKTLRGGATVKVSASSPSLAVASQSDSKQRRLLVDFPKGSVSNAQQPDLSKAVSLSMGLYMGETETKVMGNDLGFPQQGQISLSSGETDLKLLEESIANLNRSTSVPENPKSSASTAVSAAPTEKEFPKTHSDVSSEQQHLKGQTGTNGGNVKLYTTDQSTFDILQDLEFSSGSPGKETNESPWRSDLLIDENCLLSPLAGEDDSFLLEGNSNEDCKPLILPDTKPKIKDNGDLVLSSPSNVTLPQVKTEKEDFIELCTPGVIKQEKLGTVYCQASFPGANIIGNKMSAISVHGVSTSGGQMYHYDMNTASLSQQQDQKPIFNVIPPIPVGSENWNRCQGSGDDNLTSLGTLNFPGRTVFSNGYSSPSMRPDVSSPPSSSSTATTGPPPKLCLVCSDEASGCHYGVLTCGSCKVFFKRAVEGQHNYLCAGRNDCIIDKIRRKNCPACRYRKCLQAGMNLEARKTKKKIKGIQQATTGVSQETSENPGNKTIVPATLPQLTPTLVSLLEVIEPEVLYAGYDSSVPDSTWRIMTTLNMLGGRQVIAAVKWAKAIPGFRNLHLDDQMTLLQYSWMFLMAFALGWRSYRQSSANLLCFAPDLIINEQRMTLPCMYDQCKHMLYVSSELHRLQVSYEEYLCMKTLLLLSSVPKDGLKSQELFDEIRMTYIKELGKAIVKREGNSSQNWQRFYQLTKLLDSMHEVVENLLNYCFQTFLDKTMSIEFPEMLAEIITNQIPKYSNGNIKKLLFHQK
# Chain of Cytochrome P450 3A4 (Homo sapiens) (P08684 whole entry, looked up): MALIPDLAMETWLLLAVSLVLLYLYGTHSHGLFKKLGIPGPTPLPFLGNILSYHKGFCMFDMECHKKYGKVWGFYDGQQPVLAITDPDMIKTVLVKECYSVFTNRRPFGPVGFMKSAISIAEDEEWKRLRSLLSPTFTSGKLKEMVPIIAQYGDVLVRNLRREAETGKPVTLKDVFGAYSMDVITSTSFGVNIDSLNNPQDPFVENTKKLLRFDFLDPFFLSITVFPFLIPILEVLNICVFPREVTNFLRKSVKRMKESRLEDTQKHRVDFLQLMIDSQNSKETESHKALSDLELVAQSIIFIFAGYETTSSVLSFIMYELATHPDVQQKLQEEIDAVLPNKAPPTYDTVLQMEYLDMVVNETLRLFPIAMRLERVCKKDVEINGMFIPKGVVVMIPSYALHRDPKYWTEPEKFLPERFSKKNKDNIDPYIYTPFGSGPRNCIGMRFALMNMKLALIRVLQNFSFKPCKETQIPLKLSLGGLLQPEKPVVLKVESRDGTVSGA
# Chain of Cytochrome P450 2C19 (Homo sapiens) (P33261 whole entry, looked up): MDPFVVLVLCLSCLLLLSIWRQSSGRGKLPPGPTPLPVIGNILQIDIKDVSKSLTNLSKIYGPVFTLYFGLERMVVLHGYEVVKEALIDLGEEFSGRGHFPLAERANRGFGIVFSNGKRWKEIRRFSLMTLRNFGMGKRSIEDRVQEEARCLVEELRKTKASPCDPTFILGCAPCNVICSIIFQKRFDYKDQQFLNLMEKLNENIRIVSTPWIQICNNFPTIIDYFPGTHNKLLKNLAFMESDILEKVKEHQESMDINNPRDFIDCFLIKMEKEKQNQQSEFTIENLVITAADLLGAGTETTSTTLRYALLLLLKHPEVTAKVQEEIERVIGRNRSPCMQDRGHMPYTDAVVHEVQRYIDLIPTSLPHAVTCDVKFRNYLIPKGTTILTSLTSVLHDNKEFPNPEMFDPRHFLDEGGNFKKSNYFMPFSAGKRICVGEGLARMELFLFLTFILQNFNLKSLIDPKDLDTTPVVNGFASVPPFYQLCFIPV
SMILES,Potency [1],"activity change, negative = inhibition [2] [%]",Potency [3],"activity, negative = inhibition [4] [%]",Potency [5] [µM],Potency [6] [µM],Potency [7],Potency [8],"activity change, negative = inhibition [3]","activity change, negative = inhibition [9] [%]",Potency [10],Potency [11],Potency [12]
Cc1c2cc[n+](CCN3CCCCC3)cc2c(C)c2c1[nH]c1ccc(O)cc12,> 11.4 µM,9.2,2.51 µM (active),17.1,> 46,> 9.22,inactive,inactive,–,–,–,–,–
Cn1ncc2c(Nc3cccc(Cl)c3)nc(Nc3cccc(Cl)c3)nc21,7.36 µM (active),-0.941,3.98 µM (active),4.09,> 46,> 9.22,inactive,inactive,–,–,–,–,–
N#CC[N+]1(Cc2ccccn2)CCCC1,> 11.4 µM,-12.2,–,-1.41,> 46,> 9.22,inactive,inactive,3.4% [at 2.29 µM],–,–,–,–
CC1=c2c(oc3cc(O)c(Nc4c(C)cc(O)cc4O)c(C)c23)=CC(=O)C1=Nc1c(C)cc(O)cc1O,> 11.4 µM,-6.5,3.16 µM (active),–,> 46,> 9.22,–,inactive,–,-22.3,3.16 µM (active),3.16 µM (active),–
C[C@]1(O)CC[C@H]2[C@H]3CC=C4N5CCN=C5CC[C@@]4(C)[C@H]3CC[C@@]21C,> 11.4 µM,-0.00324,–,-6.8,> 46,> 9.22,inactive,inactive,-12.8% [at 2.29 µM],–,–,–,–
CC(C)C(=O)C(C)(C)CCc1ccccn1,> 11.4 µM,27.3,2.51 µM (active),1.04,> 46,> 9.22,inactive,inactive,–,–,–,–,–
O=c1c(-c2cccs2)nc2cnc(Oc3ccccc3)nc2n1C1CC1,> 11.4 µM,-6.67,2.51 µM (active),–,> 9.22,> 46,–,inactive,–,22.4,3.16 µM (active),–,–
C[C@H]1CN(CCO)CCN1c1ccccc1,> 11.4 µM,11.5,inactive,7.5,> 46,> 9.22,inactive,inactive,–,–,–,–,–
Oc1c(CN2CCN(c3ccccc3)CC2)cc(Br)c2cccnc12,> 11.4 µM,3.27,1.26 µM (active),-0.132,> 46,> 9.22,inactive,inactive,–,–,–,–,–
O=C(O)/C=C\c1c2ccc(=O)c(O)c-2oc2c(O)c(O)ccc12,> 11.4 µM,-8.29,–,–,> 46,> 9.22,–,inactive,-19.8% [at 2.29 µM],2.25,–,–,–
CCN(CC)CC[n+]1ccc2c(C)c3[nH]c4ccc(O)cc4c3c(C)c2c1,> 11.4 µM,0.748,3.16 µM (active),26.1,> 46,> 9.22,inactive,inactive,–,–,–,–,–
COC(=O)CC[C@@H](C)[C@H]1CC[C@H]2[C@H]3CC[C@H]4C[C@@H]5CC[C@@]4(C)C3(O5)[C@@H](Br)[C@@H](Br)[C@@]12C,> 11.4 µM,21.4,inactive,–,> 46,> 9.22,–,inactive,–,8.56,2.51 µM (active),–,inactive
O=C(O)C[n+]1ccccc1,> 11.4 µM,-3.27,inactive,–,–,–,inactive,inactive,–,-24,–,–,–
Nc1c(OCC(=O)O)ccc2cc(S(=O)(=O)O)ccc12,> 11.4 µM,3.51,inactive,-10.7,> 46,> 9.22,inactive,inactive,–,–,–,–,–
O[C@@H](c1cc(C(F)(F)F)nc2c(Cl)cc(Cl)cc12)[C@@H]1CCCCN1,> 11.4 µM,14.2,3.98 µM (active),-0.0324,> 46,> 9.22,inactive,inactive,–,–,–,–,–
O=C(O)CCNc1ncnc2nc[nH]c12,> 11.4 µM,8.82,inactive,-5.64,> 46,> 9.22,inactive,inactive,–,–,–,–,–
